# Screening data (PubChem)
# In the library only some 12% were active in any assay of this set; here they are far more common.
# BAZ2B inh = qHTS Assay for Inhibitors of BAZ2B | AlphaScreen BAZ2B-H3K14Ac peptide displacement | Potency, µM (titrated, usually from 114 µM), for inactives: top-dose activity change, negative = inhibition, usual class: inhibitors | 360,000 compounds, 4.4% hits; also: % is scaled to controls: 0 for no effect and ±100 for the full control effect; nearly all actives have a fitted effect of over 60% in size
#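 Complex of BAZ2B and biotin-H3K14Ac (50 nM apiece) forms over 30 min at RT, then faces library compounds up to 110 uM for another 30 min; AlphaScreen beads added, 20 min dark incubation, luminescence read.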
# JMJD2A Tudor inh = qHTS Assay for Inhibitors of JMJD2A-Tudor Domain; Lysine-specific demethylase 4A (Homo sapiens), O75164; AlphaScreen JMJD2A-Tudor / H3K4me3 peptide binding; Potency, µM (titrated, usually from 114 µM), inactives show at the highest dose activity change, negative = inhibition, usual class: inhibitors; 390,000 compounds, 4.4% hits; AID 504339, 2011; also: % is scaled to controls: 0 for no effect and ±100 for the full control effect; nearly all actives have a fitted effect of over 50% in size
# G9a inh = qHTS Assay for Inhibitors of Histone Lysine Methyltransferase G9a; 350,000 compounds, 8.8% hits; G9a H3K9 monomethylation, AlphaScreen, 2 h; Histone-lysine N-methyltransferase EHMT2 (Homo sapiens), Q96KQ7; Potency, µM (doses to about 102 µM), for inactives: at the highest dose activity, negative = inhibition, usual class: inhibitors; also: % is scaled to controls: 0 for no effect and ±100 for the full control effect; nearly all actives have a fitted effect of over 75% in size
#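 AlphaScreen detection with an anti-monomethyl H3K9 antibody quantified product after a 2 h room-temperature reaction containing 500 nM biotinylated H3K9 peptide, 20 µM SAM and 20 nM enzyme, which had been preincubated 15 min with compound.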
# L3MBTL1 inh = qHTS Assay for the Inhibitors of L3MBTL1. Lethal(3)malignant brain tumor-like protein 1 (Homo sapiens), Q9Y468. AlphaScreen L3MBTL1–H3K9me1 peptide binding. Potency, µM (highest dose often 57.1 µM), for inactives: top-dose activity, negative = inhibition, actives largely listed as inhibitors. 230,000 compounds, 0.66% hits; also: % is scaled to controls: 0 for no effect and ±100 for the full control effect; nearly all actives have a fitted effect of over 60% in size
# Target sequence (Q9Y468 whole entry, looked up): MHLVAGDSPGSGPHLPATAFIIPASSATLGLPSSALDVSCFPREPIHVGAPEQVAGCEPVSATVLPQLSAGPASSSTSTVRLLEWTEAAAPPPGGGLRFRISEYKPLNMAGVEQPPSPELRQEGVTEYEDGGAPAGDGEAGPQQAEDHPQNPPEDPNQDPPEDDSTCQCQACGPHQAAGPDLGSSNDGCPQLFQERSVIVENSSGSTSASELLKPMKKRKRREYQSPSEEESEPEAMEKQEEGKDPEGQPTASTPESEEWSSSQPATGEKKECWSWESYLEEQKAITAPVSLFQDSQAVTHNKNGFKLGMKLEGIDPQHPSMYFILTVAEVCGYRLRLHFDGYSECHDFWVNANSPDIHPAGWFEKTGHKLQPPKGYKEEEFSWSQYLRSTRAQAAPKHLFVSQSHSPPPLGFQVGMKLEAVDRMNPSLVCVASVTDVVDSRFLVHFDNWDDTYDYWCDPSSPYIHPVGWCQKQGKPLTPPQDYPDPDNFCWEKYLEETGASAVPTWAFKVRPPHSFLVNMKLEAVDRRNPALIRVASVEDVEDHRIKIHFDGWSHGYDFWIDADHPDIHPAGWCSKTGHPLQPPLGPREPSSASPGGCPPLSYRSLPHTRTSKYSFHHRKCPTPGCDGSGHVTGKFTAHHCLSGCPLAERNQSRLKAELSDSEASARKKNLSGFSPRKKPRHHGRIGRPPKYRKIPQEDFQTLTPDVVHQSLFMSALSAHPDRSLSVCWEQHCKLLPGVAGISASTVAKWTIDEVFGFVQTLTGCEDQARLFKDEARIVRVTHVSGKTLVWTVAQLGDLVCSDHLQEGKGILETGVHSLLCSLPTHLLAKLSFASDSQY
#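 First, the protein-peptide complex forms for 30 min at room temperature (L3MBTL1 50 nM, biotinylated H3K9me1 peptide 75 nM). Next, compounds are pin-transferred and incubated 30 min. Finally, AlphaScreen beads are added and read after 30 min.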
# HP1b chromo inh = HTS for Inhibitors of HP1-beta Chromodomain Interactions with Methylated Histone Tails. Chromobox protein homolog 1 (Homo sapiens), P83916. AlphaScreen HP1-beta / biotin-H3K9me3 peptide binding. Potency, µM (doses to about 114 µM), for inactives: top-dose activity change, negative = inhibition, usual class: inhibitors. 390,000 compounds, 0.56% hits; also: nearly all actives have a fitted effect of over 70% in size
#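 HP1-beta protein (50 nM final) preincubated 30 min at room temperature with biotinylated H3(1-18)K9me3 peptide (50 nM) in PBS pH 7.4, 0.01% Tween-20, then compound added for 30 min. AlphaScreen streptavidin donor/nickel chelate acceptor beads (10 ug/mL final), 30 min dark, luminescence read.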
# Sfp PPTase inh = qHTS Assay for Inhibitors of Bacillus subtilis Sfp phosphopantetheinyl transferase (PPTase); Potency, µM, inactives show largest response in the series, negative = inhibition, actives largely listed as inhibitors; 310,000 compounds, 3.5% hits; Biochemical Sfp PPTase activity, qHTS; 4'-phosphopantetheinyl transferase ffp (Bacillus subtilis), Q9F4F7;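 also: the enzyme is Sfp with the accession as filed and its product quenches rhodamine fluorescence; 0% = enzyme reaction without inhibitor and -100% = no enzyme wells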
#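 Fluorescence-quenching assay: 15 nM Sfp-PPTase preincubated 15 min at room temperature with compound, then 5 uM rhodamine-CoA and 12.5 uM BHQ-2-labelled YbbR peptide added. Fluorescence (ex 525/em 598 nm) read at start and after 30 min; difference gives rate.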
# * hit, by the source's call; ? = inconclusive; / = no result given; ! = not confirmed by another sample; [ ] = another dose, or the depositor's remark. Calls follow the shape of the dose curve; as a rule, active = well fitted curve in the direction sought with a large enough effect; inconclusive = small, poorly fitted or top-dose-only effect, or another doubt; inactive = no such curve, though single readings can be large; an effect the other way counts as inactive or inconclusive. Potency is read from the fitted curve at half-maximal effect.
SMILES,BAZ2B inh,JMJD2A Tudor inh,G9a inh,L3MBTL1 inh,HP1b chromo inh,Sfp PPTase inh
CN1CCc2c(sc(NC(=O)c3cc4cc([N+](=O)[O-])ccc4s3)c2C(N)=O)C1,?,/,25µM*,/,/,-8%
CN(C)c1ccc(-c2nccc(NCc3ccccc3)n2)cc1,/,/,/,/,/,-14%
CCC(C)NCCOCCSc1ccc(Cl)cc1 (stereo not drawn),79µM*,3.5µM*,8.9µM*,7%,?,-2%
COc1cc(C2c3[nH]c4ccccc4c3CC3COC(=O)N32)cc(OC)c1O (stereo not drawn),/,-26%,/,/,-4%,/
Fc1ccc(Nc2c(-c3ccccn3)nc3ccc(Cl)cn23)cc1,?,?,-2%[59 µM],/,33%,/
COC(=O)c1ccc(NC(=O)c2c(NCc3ccc(C)o3)sc3c2CCCC3)cc1,-29%,?,?,/,-11%,/
COc1cc(-c2nnc(-c3cc(OC)c(OC)c(OC)c3)o2)cc(OC)c1OC,-4%,-6%,-12%[59 µM],?,41%,17%
Cc1ccc(/C=N/N=C2/NC(=O)C(CC(=O)Nc3ccc(Cl)cc3)S2)o1 (stereo not drawn),-15%,-18%,5%[59 µM],-5%,34%,35µM*
CN1CCN(c2ccc(NC(=O)COc3ccccc3Cl)cc2)CC1,-3%,-31%,?,/,-20%,4%
O=C1CC(N2CCCCCC2)C(=O)N1c1ccc2c(c1)OCO2 (stereo not drawn),-3%,-10%,?,/,34%,-28%
COc1ccc(NC(=O)CSc2oc(-c3ccco3)nc2S(=O)(=O)c2ccc(C)cc2)c(OC)c1,-13%,-20%,-22%[59 µM],/,19%,/
COc1ccc(CCn2c(NN)nc3c2c(=O)[nH]c(=O)n3C)cc1,-17%,-23%,/,/,36%,50µM*
Cc1ccc2oc(-c3cc(NC(=O)c4ccc5c(c4)OCCO5)cc(C)c3O)nc2c1,-16%,-9%,3%[59 µM],/,25%,/
COc1ccc(CC(=O)NCc2nnc(SCC(=O)c3ccc(OC)cc3)n2C)cc1,-3%,-11%,-26%,6%,44%,16%
Nc1nc(Sc2ccc([N+](=O)[O-])c3nonc23)c2[nH]cnc2n1,/,28µM*,/,/,8.9µM*,/
O=C(CC(c1cccs1)N1Cc2ccccc2C1=O)Nc1ccc(F)cc1 (stereo not drawn),-4%,-4%,-2%[59 µM],/,31%,/
CCOC(=O)c1cccc(Nc2ccc3cc(S(=O)(=O)N4CCCCC4)ccc3n2)c1,15%,28%,-6%[59 µM],/,74%,/
CC(C)C[C@H](NC(=O)[C@@H]1Cc2ccccc2CN1)C(=O)Nc1ccc(C(C)C)cc1,?,-30%,28µM*,/,10%,1%
COc1ccc(NC(=O)C2C3C=CC4(O3)C2C(=O)N(CCN2CCCCC2)C4C(=O)NC2CCCC(C)C2C)cc1 (stereo not drawn),-3%,-15%,-17%,/,12%,-9%
O=C(CSc1nc2ccccc2s1)CSc1nc2ccccc2s1,-5%,6%,-35%[12.7 µM],/,30%,?
CCOC(=O)N1CC=C2C(C#N)=C(N)C(C#N)(C#N)[C@H](c3ccccc3OCC)[C@H]2C1,-29%,-14%,-18%[12.7 µM],/,45%,15%
O=C(NCCc1ccccc1)c1ccc2c(=O)[nH]c3c(C(=O)NCC4CCCO4)sc(=S)n3c2c1 (stereo not drawn),35µM*,45µM*,-11%[0.501 µM],/,?,-27%
COC(=O)CCC/C=C1/SCC(NC(=O)c2ccccc2)C1=O (stereo not drawn),?,-35%,45µM*,/,-18%,?
O=c1[nH]c(=S)[nH]c2c1CN(Cc1ccc(F)cc1)CC2,-18%,-18%,?,/,44%,-25%
COc1cccc(C(C(=O)NC2CCCC2)N(C(=O)c2ccco2)c2ccc(NC(C)=O)cc2)c1OC (stereo not drawn),-20%,-1%,-6%,/,24%,11%
SMILES,BAZ2B inh,JMJD2A Tudor inh,G9a inh,L3MBTL1 inh,HP1b chromo inh,Sfp PPTase inh
CCN(CC)CCN(C(=O)c1cccc(N2C(=O)CCC2=O)c1)c1nc2cc3c(cc2s1)OCO3,/,-19%,50µM*,/,26%,-6%
CCC(C)(C)n1nnnc1C(c1cc2cc(C)cc(C)c2[nH]c1=O)N1CCCC1 (stereo not drawn),0%,?,7.9µM*,-8%,11%,25µM*
CCn1c(SCC(=O)c2cc(OC)ccc2OC)nc2c1c(=O)n(C)c(=O)n2C,0%,/,3%[12.7 µM],/,/,16%
CC(=O)N1CCC(=NNc2ccc(S(N)(=O)=O)cc2[N+](=O)[O-])CC1,-15%,-12%,4%[59 µM],2%,-15%,11%
CC(=O)[C@H](CC(C)C)NC(=O)[C@@H](CC(C)C)NC(=O)[C@H](CC(C)C)NC(=O)OCc1ccccc1,/,/,/,/,/,-11%
c1ccc(NCc2ccccn2)cc1,79µM*,-32%,4%,-5%,17%,4%
CCCC1C2CN(C(C)C)CC=C2C(C#N)=C(N)C1(C#N)C#N (stereo not drawn),-8%,?,40µM*,-1%,4%,-6%
O=C1CC(c2nc(-c3cccc(Cl)c3)no2)CN1c1ccc2c(c1)OCCO2 (stereo not drawn),-15%,-24%,-1%[59 µM],/,71%,/
CN1C[C@@H]2C[C@H]1CN2c1cc2c(cc1F)c(=O)c(C(=O)O)cn2C1CC1,/,/,17%[59 µM],/,/,11%
O=[N+]([O-])c1ccc(NC(=S)N2CCCC2)cc1,-22%,-19%,21%,3%,25%,11%
CCOC(=O)C1CCCN(C(=O)CNC(=O)Cn2ccc3ccccc3c2=O)C1 (stereo not drawn),-6%,-10%[57.1 µM],14µM*,-1%,54%,14%
Nc1ncnc2c1ncn2[C@@H]1O[C@H](COP(=O)(O)OP(=O)(O)OP(=O)(O)OP(=O)(O)OC[C@@H]2O[C@H](n3cnc4c(N)ncnc43)[C@@H](O)[C@H]2O)[C@@H](O)[C@H]1O,/,/,25µM*!,/,/,12%
CCCCC/C=C\CC(O)/C=C/c1cccc(CC(O)CCCCO)n1 (stereo not drawn),/,/,17µM*!,/,/,28%
C/C(CC1CC(C)(C)OC1=O)=N\NC(N)=S (stereo not drawn),?,7.1µM*,32µM*,0%,7%,35µM*
CC1CC(C)CN(CCOc2ccc(Cl)cc2Cl)C1 (stereo not drawn),56µM*,2.8µM*,?,/,?,-19%
CCCn1c(SCC(=O)N2CCCCC2)nnc1C(C)C,-2%,25µM*,/,8%,?,13%
CC(=O)O[C@H]1C(=O)[C@@]2(C)C([C@H](OC(=O)c3ccccc3)[C@]3(O)C[C@H](OC(=O)[C@H](O)[C@@H](NC(=O)c4ccccc4)c4ccccc4)C(C)=C1C3(C)C)[C@]1(OC(C)=O)CO[C@@H]1C[C@@H]2O (stereo partly drawn),/,/,18%[59 µM],/,/,45µM*
Cc1ccc(OCC(=O)NCCNC(=O)c2ccncc2)cc1C,0%,-1%,20%,/,14%,17%
CC1CCN(S(=O)(=O)c2cn(CC(=O)Nc3ccc(F)c(Cl)c3)c(=O)c3ccccc23)CC1,-8%,-18%,-10%[59 µM],/,16%,/
COc1cc(/C=N/n2c(C3CCCCC3)n[nH]c2=S)cc(OC)c1O,-18%,2.8µM*,2µM*,/,?,-7%
O=C(Nc1cccc(F)c1)N1CCCC2(CCNCC2)C1,/,/,3%[12.7 µM],/,/,-4%
CN(C)CCNCc1ccc(OC2CCCC2)cc1,-29%,-11%,79µM*,/,29%,-2%
